Screening data deposited in PubChem by National Center for Advancing Translational Sciences (NCATS).
WRN helicase inh = WRN helicase (human) inhibition. Q14191. WRN helicase unwinding, fluorescent forked duplex, kinetic. Potency, µM (doses to about 114 µM), inactives show at the highest dose activity change, negative = inhibition, actives largely listed as inhibitors. hit rate 0.46% among 360,000. AID 651768; further: on the % scale 0 is the no-effect control and ±100 the full control effect; nearly all actives have a fitted effect of over 55% in size
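Kinetic red-fluorescence monitoring (525/598 nm) tracks WRN helicase activity after 100 nM fluorophore-quencher forked duplex and 2 mM ATP are added to 20 nM enzyme pretreated 15 min at room temperature with compound.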
FEN1 inh = human FEN1 inhibition; Potency, µM (titrated, usually from 114 µM), without a hit: top-dose activity change, negative = inhibition, most hits filed as inhibitors; hit rate 0.35% among 390,000; P39748; Recombinant FEN1 flap cleavage, fluorescence, 15 min; further: on the % scale 0 is the no-effect control and ±100 the full control effect; nearly all actives have a fitted effect of over 65% in size
Target sequence (P39748 whole entry, looked up): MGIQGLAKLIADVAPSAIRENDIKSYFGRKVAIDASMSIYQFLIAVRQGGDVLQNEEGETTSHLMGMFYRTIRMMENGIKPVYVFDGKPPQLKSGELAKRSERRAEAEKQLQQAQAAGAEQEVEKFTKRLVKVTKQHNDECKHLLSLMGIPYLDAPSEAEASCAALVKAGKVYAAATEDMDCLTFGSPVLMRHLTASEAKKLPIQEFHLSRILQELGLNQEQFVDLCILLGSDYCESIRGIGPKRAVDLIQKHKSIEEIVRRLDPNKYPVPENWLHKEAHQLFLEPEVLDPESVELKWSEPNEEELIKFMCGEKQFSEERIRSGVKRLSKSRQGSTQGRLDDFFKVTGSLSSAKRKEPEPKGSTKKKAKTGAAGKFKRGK
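In this screen, 50 nM flap DNA substrate was added to 10 nM FEN1 pretreated with compound for 15 min at room temperature; cleavage was followed with reads at 0 and 15 min, and Hill fitting gave concentration–response parameters.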
Pol iota inh = DNA polymerase iota (human) inhibition; AID 588590; Potency, µM (highest dose often 115 µM), inactives show at the top dose activity, negative = inhibition, actives largely listed as inhibitors; Pol iota fluorescent replication assay, 10 min; hit rate 1% among 390,000; Q9UNA4
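Fluorescent replication assay read twice, at 0 min and 10 min after adding 50 nM (final) substrate. Enzyme (10 nM) and compounds were first incubated 15 min at room temperature; enzyme-free buffer wells were negative controls.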
POLK inh = DNA polymerase kappa (human) inhibition; Potency, µM (highest dose often 107 µM), for inactives: at the highest dose activity, negative = inhibition, usual class: inhibitors; hit rate 0.53% among 400,000; AID 588579; purified Pol kappa, fluorescent DNA synthesis assay, 10 min; further: on the % scale 0 is the no-effect control and ±100 the full control effect
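Kinetic fluorescence screen: compound preincubated 15 min RT with 10 nM enzyme; 50 nM substrate (final) initiates; reads at 0/10 min.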
Pol beta inh = blocks human DNA polymerase beta activity; P06746; Pol beta primer extension/strand displacement, fluorescence kinetic; Potency, µM (titrated, usually from 114 µM), inactives show top-dose activity change, negative = inhibition, actives largely listed as inhibitors; hit rate 1.3% among 340,000; further: on the % scale 0 is the no-effect control and ±100 the full control effect
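Pol beta (10 nM) was preincubated with compound for 15 min at room temperature. The reaction was then started with 50 nM substrate and read immediately and after a further 10 min at room temperature.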
POLH inh = DNA polymerase eta (human) inhibition; recombinant Pol eta, fluorescent DNA replication assay; hit rate 1.2% among 390,000; Potency, µM (doses to about 114 µM), for inactives: top-dose activity change, negative = inhibition, usual class: inhibitors; further: on the % scale 0 is the no-effect control and ±100 the full control effect
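Fluorescent replication assay: 50 nM final substrate added after a 15 min room-temperature compound preincubation with 10 nM enzyme. Signal taken at 0 min and again at 10 min.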
The depositor's hits bear a star; ? = inconclusive; / = not tested or not shown; ! = a repeat was not active; [ ] = dose if it differs, or a comment. Compounds with a hit are over-represented: about 2.4% of the library has one in this group of screens. The call rests on the fitted dose curve; in most records, active means well fitted curve in the direction sought with a large enough effect; inconclusive means small, poorly fitted or top-dose-only effect, or another doubt; inactive means no such curve, though single readings can be large; an effect the other way counts as inactive or inconclusive. Potency means the concentration at half of the fitted maximal effect.

SMILES	WRN helicase inh	FEN1 inh	Pol iota inh	POLK inh	Pol beta inh	POLH inh
C=CCN1C(=O)/C(=C/c2cc(C)n(-c3ccccn3)c2C)C(=O)NC1=S	-20%	-3%	-25%	-2%	50%	?
O=c1[nH]c(=O)n(-c2ccc(F)cc2)c(O)c1/C=C1\C=Nc2ccccc21	?	-3%	7.9µM*	?	17%	89µM*
CN1CCc2cc3c(cc2[C@@H]1O)OCO3	/	/	/	-4%[12 µM]	/	/
C=C1C(=O)O[C@@H]2C[C@@H](C)[C@H]3C=CC(=O)[C@]3(O)C[C@@H]12	-24%	14%	?	-26%	-1%	32µM*
C=CCN1C[C@H](C)N([C@H](c2ccc(C(=O)N(CC)CC)cc2)c2cccc(O)c2)C[C@H]1C	/	/	/	-11%[19.4 µM]	/	/
CCOC(=O)c1c(/N=C/C2C(=O)NC(=S)NC2=O)sc(C)c1C	/	/	/	/	17%	/
COc1ccc(CN2C(=O)NC(=O)/C(=C/c3ccc(OC)c(OC)c3OC)C2=O)cc1	?	-15%	34%	-5%	20%	-9%
CC(C)C1C(=O)N2CCC[C@H]2[C@]2(O)O[C@](NC(=O)[C@@H]3C=C4c5cccc6[nH]cc(c56)C[C@H]4N(C)C3)(C(C)C)C(=O)N12 (stereo not given in full)	/	/	/	-9%[19.4 µM]	/	/
Cc1ccccc1-n1c(O)c(/C=C2/C(c3ccccc3)=Nc3ccccc32)c(=O)[nH]c1=O	?	-19%	-13%	-11%	39%	-11%
CCCc1cc(=O)oc2cc(OCc3ccc(C(=O)O)o3)ccc12	-3%[11.6 µM]	-1%	113%	-16%	71µM*	?
O=c1[nH]c(=O)n(Cc2ccco2)c(O)c1C=NCc1ccco1	-5%[11.6 µM]	-22%	40µM*	-28%	?	89µM*
O=C(O[C@@H]1Cc2c(O)cc(O)cc2O[C@@H]1c1cc(O)c(O)c(O)c1)c1cc(O)c(O)c(O)c1	/	/	/	/	0.45µM*	/
CC(=O)Nc1cc(Cl)c(N=Cc2ccc(O)cc2O)cc1Cl	-18%	7%	?	-8%[60.1 µM]	10µM*	79µM*
NCC(=O)c1cccc([N+](=O)[O-])c1	/	14%	34%	6%	/	/
Cn1cccc1/C=C1/C(=O)NC(=O)N(Cc2ccc(F)cc2)C1=O	?	-6%	40µM*	71µM*	1%	79µM*
O=C1NC(=S)NC(=O)C1=Cc1ccc(OCc2ccccc2)cc1	35µM*	5%	47%	-8%	/	-10%
O=C1NC(=O)N(c2ccccc2)C(=O)/C1=C\C=C\c1ccccc1	32µM*	-1%	?	-11%	?	?
CCOC(=O)c1cc(C)sc1/N=C/C1C(=O)NC(=S)NC1=O	50µM*	-9%	?	-26%	-18%	12%
COc1ccc(-n2c(O)c(/C=C3\C=Nc4ccccc43)c(=O)[nH]c2=O)cc1	0%	-17%	?	-5%	-21%	?
Cc1cc(/C=C2/C(=O)NC(=O)N(C)C2=O)c(C)n1-c1ccccc1	1%[57.1 µM]	-3%	-20%	10%	-2%	-9%
COc1ccc(N2C(=O)/C(=C/c3ccc(OC)c(OC)c3)C(=O)NC2=S)cc1	-27%	1%	?	-2%	11%	3%
CCn1c(N)c(C(=O)NC)sc1=S	56µM*	8%	?	6%	0%	-4%
COc1cc(/C=C2\C(=O)NC(=O)N(c3ccccc3)C2=O)cc(OC)c1OC	50µM*	0%	6%	-2%	3%	6%
O=C1NC(=O)C(Nc2ccccc2)C(=O)N1	5%[11.6 µM]	3%	3.2µM*	-6%	/	4%
Fc1ccc(C(OCCN2CCN(C/C=C/c3ccccc3)CC2)c2ccc(F)cc2)cc1	/	/	/	0%[19.4 µM]	/	/
SMILES	WRN helicase inh	FEN1 inh	Pol iota inh	POLK inh	Pol beta inh	POLH inh
CC(Cc1cccc(C(F)(F)F)c1)NCCCc1ccccc1 (stereo not given)	/	/	/	8%[19.4 µM]	/	/
CC(C)=CCCC1(C)C=Cc2c(O)c3c(c(CC=C(C)C)c2O1)OC12C(CC4CC1C(C)(C)OC2(C/C=C(/C)C(=O)O)C4O)C3=O (stereo not given)	/	/	/	-18%[60.1 µM]	/	/
CC(Cc1ccc(OCC(=O)O)cc1)NCC(O)c1cccc(Cl)c1 (stereo not given)	/	/	12%[58.9 µM]	-4%[60.1 µM]	12%[57.1 µM]	-4%[57.1 µM]
CCOC(=O)c1c(/N=C/C2C(=O)NC(=S)NC2=O)sc2c1CCC2	56µM*	-22%	41%	-23%	1%	1%
CCNC(=O)[C@H]1O[C@@H](n2cnc3c(N)ncnc32)[C@H](O)[C@H]1O	/	/	5%[58.9 µM]	/	15%[57.1 µM]	-7%[57.1 µM]
Cc1ccc(NC2C(=O)NC(=O)NC2=O)cc1	-18%	-1%	0.71µM*	-15%	/	79µM*
C=C1C(=O)OC2CC3(C)OC3CCC(C)=CC(OC(C)=O)C12 (stereo not given)	-3%	1%	5%	-2%	/	-14%
Cc1cc(/C=C2/C(=O)NC(=O)N(Cc3ccco3)C2=O)c(C)n1-c1ccccc1O	-11%[11.6 µM]	0%	45µM*	-33%	28µM*	50µM*
O=[N+]([O-])c1cc(-c2ccc([As](=O)(O)O)cc2)ccc1[As](=O)(O)O	/	/	/	/	20µM*	/
COc1cc(N2CCOCC2)ccc1/C=C1\C(=O)NC(=O)N(C2CCCCC2)C1=O	79µM*	-2%	-4%	-1%	21%	-18%
COc1ccc(-n2c(O)c(/C=C3\C=Nc4ccc(Br)cc43)c(=O)[nH]c2=O)c(OC)c1	-13%[11.6 µM]	?	?	-15%	20%	79µM*
COC(=O)C1=C(c2ccc(F)cc2OCc2ccccc2)C[C@@H]2CC[C@H]1N2C(=O)NCc1ccco1	-21%	-18%	?	?	/	45µM*
COC(=O)C1=Nc2ccccc2/C1=C\c1c(O)n(-c2cc(OC)ccc2OC)c(=O)[nH]c1=O	50µM*	-16%	-8%	-20%	-21%	?
